Assay outcomes deposited in PubChem by National Center for Advancing Translational Sciences (NCATS).
A-T KAP1 phos: potential ataxia-telangiectasia treatment; Potency, µM (top dose mostly 57.5 µM), without a hit: at the top dose activation, usual class: activators; F2112 A-T fibroblasts, KAP-1 phosphorylation AlphaLISA; neocarzinostatin DNA damage 30 min before lysis; 0.19% of 320,000 active; also: potency is read from the fitted curve at half-maximal effect; % of control where 0% means no effect; nearly all actives have a fitted effect of over 45% in size
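ATM-like activity read as KAP-1 phosphorylation via AlphaLISA donor/acceptor antibody pairs after lysis and 6 hr at 25C. Cells were ATM-null patient fibroblasts (F2112, hTERT), dosed 60 min, then exposed to the DSB inducer NCS for 30 min.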
TRPML1 ag: agonists of human TRPML1 channel; Q9GZU1; TRPML1-expressing cells, Ca2+ dye fluorescence, FDSS; activation, % (no concentration beside the values); 0.12% of 410,000 active; in the data active = activation above about 50%; inconclusive = mostly about 30% to 49%; also: 0% is about no effect
Target sequence (Q9GZU1 whole entry, looked up): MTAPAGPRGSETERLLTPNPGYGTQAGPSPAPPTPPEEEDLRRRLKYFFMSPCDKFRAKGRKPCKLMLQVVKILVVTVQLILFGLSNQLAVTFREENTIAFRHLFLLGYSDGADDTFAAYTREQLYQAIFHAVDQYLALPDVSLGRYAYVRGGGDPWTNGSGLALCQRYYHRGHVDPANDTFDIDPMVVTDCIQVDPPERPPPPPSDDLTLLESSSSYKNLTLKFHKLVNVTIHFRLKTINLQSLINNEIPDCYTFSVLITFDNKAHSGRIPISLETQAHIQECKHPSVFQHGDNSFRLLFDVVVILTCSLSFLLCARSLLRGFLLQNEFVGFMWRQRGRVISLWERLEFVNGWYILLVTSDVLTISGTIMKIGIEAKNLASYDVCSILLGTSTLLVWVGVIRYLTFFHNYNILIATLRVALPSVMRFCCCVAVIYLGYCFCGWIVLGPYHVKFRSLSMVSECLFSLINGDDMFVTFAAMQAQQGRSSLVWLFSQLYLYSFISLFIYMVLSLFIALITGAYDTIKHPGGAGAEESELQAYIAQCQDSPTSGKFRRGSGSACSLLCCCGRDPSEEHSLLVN
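TRPML1-DL cells, Tet-induced overnight (~16 h, 37 degrees C), loaded 45-90 min at room temperature with Ca8 no-wash calcium dye plus quencher. FDSS fluorescence: 10 s baseline, compound pin-transfer, 110 s agonist read, then EC80 54-4 (4uM final) and 110 s antagonist read.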
TRPML1 inh: human mucolipin-1 channel inhibition | TRPML1-inducible cells, Ca2+ dye fluorescence, FDSS; active compounds read low; inhibition of EC80 agonist-evoked calcium signal | activity change, negative = inhibition, % (no concentration beside the values) | 0.02% of 390,000 active | AID 624415; in the data active = activity change below about -50%; inconclusive = between about -30% and that limit;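 also: stimulus is agonist 54-4 at its EC80 concentration; % is scaled to controls: 0 for no effect and ±100 for the full control effect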
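Calcium fluorescence in TRPML1-DL cells induced overnight with Tet: a 110 s read after compound pin addition, then a 110 s antagonist read after challenge with 54-4 at 4 uM final (EC80).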
TRPV1 agonist: agonists of human vanilloid receptor 1 (TRPV1); activation, % at 8.33 µM; Q8NER1; 0.19% of 320,000 active; TRPV1-expressing cells, Fluo-8 calcium influx, agonist mode; in the data active = activation above about 80%; inconclusive = between about 30% and that limit; also: 0% is about no effect
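TRPV1-expressing cells were cultured overnight at 35.5C and loaded with Fluo-8 calcium dye for 40 to 90 min at room temperature. After a 10 s baseline, compound was added and calcium influx was read kinetically for 3 min (ex 480/em 520 nm).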
RGS4 inh: human RGS4 inhibition | 0.039% of 390,000 active | Potency, µM (doses to about 114 µM), without a hit: at the top dose activity change, negative = inhibition, usual class: inhibitors | Transcreener GDP fluorescence polarization, RGS4-accelerated GTP hydrolysis; also: potency is read from the fitted curve at half-maximal effect; % is scaled to controls: 0 for no effect and ±100 for the full control effect; nearly all actives have a fitted effect of over 75% in size
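MLSMR compounds (23 nl, pin-transferred) preincubated 10 min at room temperature with a 500nM (2x) first reagent, then RGS4 at 900nM (2x) plus Transcreener GDP mix added; fluorescence polarization (620/688 nm) read before and after 90 min at 30 °C.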
TRPV1 potentiator: human TRPV1 potentiation; 0.02% of 320,000 active; potentiation, % at 8.33 µM; TRPV1-expressing cells, Fluo-8 calcium influx, capsaicin EC20 potentiation; in the data active = potentiation above about 80%; inconclusive = between about 30% and that limit; also: 0% is about no effect
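Cells expressing TRPV1 were dye-loaded with Fluo-8 and read kinetically: 10 s baseline, 3 min after compound (agonist portion), then 2 min after EC20 capsaicin (allosteric enhancer portion). Calcium-bound dye fluorescence at 480/520 nm.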
* = called active by the depositor; u = inconclusive; x = no result given; ! = a repeat was not active; [ ] = dose if it differs, or a comment. Most compounds without a hit are left out; they make up all but 0.5% or so of the library. Unless noted, calls follow the shape of the dose curve; as a rule, active = well fitted curve in the direction sought with a large enough effect; inconclusive = small, poorly fitted or top-dose-only effect, or another doubt; inactive = no such curve, though single readings can be large; an effect the other way counts as inactive or inconclusive.

SMILES	A-T KAP1 phos	TRPML1 ag	TRPML1 inh	TRPV1 agonist	RGS4 inh	TRPV1 potentiator
COc1ccc(C(=O)N2c3ccccc3C=CC2C#N)cc1 (stereo unspecified)	10%	2	46	3	10%	-22
Cc1cc(CNC(=S)Nc2ccc(Br)cc2Cl)nn1C	8%	1	19	94*	-19%	-22
COc1ccc(NC(=O)Cn2nc(Cc3cccnc3)c3ccccc3c2=O)cc1OC	11%	0	-12	-6	27%	u
Cc1cc(C)c2c(N)c(C(=O)NN)sc2n1	18µM*	x	x	-1	6%[11.4 µM]	-20
CCOC(=O)c1c(CSc2ccsc2)n(C)c2cc(Br)c(O)c(CN(C)C)c12	8.9µM*	1	1	14	-12%	-1
COc1ccc(Nc2sc(C(=O)c3ccc(Cl)cc3)c(N)c2C(=O)Nc2ccccc2OC)cc1	1%	u	4	2	-36%	8
CCOC(=O)C1(Cc2ccccc2C)CCCN(C(=O)c2cc(C3CC3)[nH]n2)C1 (stereo unspecified)	-5%	1	-8	20	-17%	-10
Cc1cccc(N2CCN(C(=O)c3cnn(-c4ccc(F)cc4F)c3C3CCN(C(=O)OC(C)(C)C)CC3)CC2)c1C	x	93*	-63*	x	-1%	x
Cc1ccc(-c2cn3c4c(=O)n(C)c(=O)n(C)c4nc3n2-c2cccc(Cl)c2)cc1	x	0	-5	x	6%	x
COc1ccc(C(=O)Nc2nc3ccccc3s2)cc1	6%	4	-1	96*	-12%	-2
Clc1cccc(CNc2ccn3nc(-c4ccco4)cc3n2)c1	x	-1	x	x	x	x
C#CCOCCOCCOCCNc1nc(N2CCN(C(=O)[C@H]([C@@H](C)CC)n3cc([C@@H](N)CO)nn3)CC2)nc(N2CCN(C(=O)[C@H]([C@@H](C)CC)n3cc([C@@H](N)CC(C)C)nn3)CC2)n1	13%	-1	-3	1	-16%	1
NC(=O)c1nsc(C(=O)N(CC(=O)NC2CCCCC2)Cc2ccc3c(c2)OCO3)c1N	x	-1	x	x	10%	x
Nc1cc(=O)[nH]c(=O)n1-c1ccc(Cl)cc1	-7%	-1	-77*	-4	-28%	16
CC(C)CC(=NNC(=O)c1ccncc1)c1cc(Cl)ccc1O	x	71*	7	x	25%	x
C(=C\c1nccc2c1[nH]c1ccccc12)/c1ccccc1	22µM*	-1	-5	u	-45%	-20
COc1ccc(NC(=O)Nc2nnc(C)s2)cc1	x	-1	17	x	0%	x
CCOC(=O)/C(=N\Nc1ccccc1Cl)N1CCN(c2ccccc2OC)CC1	-1%	3	58	13	14%	-8
COc1cccc(Nc2nc(C)nc3c2oc2ccccc23)c1	-9%	3	-7	80*	-1%	-6
COc1ccccc1N1N=C(c2ccc([N+](=O)[O-])cc2)CC1c1ccccc1 (stereo unspecified)	-11%	69*	-16	6	-27%	9
COc1cc(OC)c2c(c1)OC(c1ccccc1)CC2=O (stereo unspecified)	x	x	x	x	5.3µM*	x
CCN(CC)CCN(CC)c1ccc(/C=C/c2ccnc3ccccc23)cc1	x	4	x	x	x	x
C=CCN(C(=O)CCC(=O)Nc1cc(C)on1)C(C(=O)NC(C)(C)C)c1cccc(OC)c1OC (stereo unspecified)	1%	-1	-13	-1	3%	-3
CN(C)c1ccc(N=Nc2ccc(/C=C/c3ccnc4ccccc34)cc2)cc1	x	124*	x	x	x	x
CC(C)(C)n1nnnc1C(c1ccccc1)N1CCN(c2c(Cl)cncc2Cl)CC1 (stereo unspecified)	x	52*	x	x	x	x
SMILES	A-T KAP1 phos	TRPML1 ag	TRPML1 inh	TRPV1 agonist	RGS4 inh	TRPV1 potentiator
O=C1CCCN1CCC1CCCCN1Cc1nc(-c2cnccn2)no1 (stereo unspecified)	3%	-1	-5	1	-2%	-10
Cc1cccc(NC(=O)c2ccc(OC3CSC3)cc2)c1	-2%	2	8	u	-2%	3
CCc1ccc(S(=O)(=O)Nc2ccc(-c3nc4cccnc4s3)cc2)s1	33%	1	-3	-5	4%	1
CC(C)(C)OC(=O)N1CCC(c2c(C(=O)N3CCN(C4CCCCC4)CC3)cnn2-c2cccc(Cl)c2)CC1	x	92*	-23	x	8%	x
Cc1ccc(OCC(=O)Nc2nnc(S(=O)(=O)N3CCCCCC3)s2)cc1C	4%	0	28	-3	1%	u
COc1ccc(S(=O)(=O)N2CC3CCCN3c3ccc(C(F)(F)F)cc32)cc1 (stereo unspecified)	6%	80*	-7	-1	22%	u
CC(C)CNc1nc(Oc2ccc(OCC(N)=O)nn2)nc(N2CCOCC2)n1	x	1	19	x	-12%	x
CC(C)Sc1ccc(C(=O)Nc2ccc(F)cc2F)cn1	0%	2	-11	85*	u	-21
O=C(c1ccc(Br)s1)N1CCN(Cc2ccc3c(c2)OCO3)CC1	3%	-1	-51*	u	28%	2
CCOC(=O)[C@H]1[C@H]2COc3cc(OC)ccc3[C@@H]2N2C(=O)c3ccc(C)cc3NC(=O)[C@@]12C	5%	3	35	82*	-11%	5
Clc1ccc(-c2nnc(-c3cccc4ccccc34)o2)cc1Cl	16µM*	0	-18	2	8%	-10
CC(C)(C)NC(=O)C(=O)NCc1ccccn1	-1%	0	-1	0	3%	2
N#CCCN(Cc1ccccc1)C(=S)Nc1ccccc1	2%	0	6	0	-39%	2
C[C@@H]1C[C@@H]2OC(=O)[C@]3(C)[C@H]2[C@@H](OC3(C)O)[C@]2(C)C(=O)C=C[C@H]12 (stereo partly specified)	40µM*	-1	27	-6	-1%	-33
CCC(Cn1nnc2ccccc2c1=O)NC(=O)Nc1ccc(C)c(C)c1 (stereo unspecified)	x	0	-69*	x	-7%	x
Cc1ccc2ccccc2[n+]1CCCCI	x	0	x	x	x	x
CCNC(=S)Nc1cc(-c2ccc(Cl)cc2)[nH]n1	1%	3	21	1	0%	12
CCCNC(=O)c1cc2c(c(-c3cccc(-c4ccc(F)cc4)c3)n1)[C@@H](CCO)N(S(=O)C(C)(C)C)C2 (stereo partly specified)	x	0	2	x	x	x
COc1cc2c(cc1OC)CN(C(=O)c1ccc([N+](=O)[O-])o1)CC2	15%	3	-6	2	-44%	11
CC1CC(C)CN(S(=O)(=O)c2ccc(C(C)(C)C)cc2)C1 (stereo unspecified)	7%	56*	-13	23	32%	2
CCOC(=O)C1CCN(C(=O)c2cc3ccc(OC)cc3[nH]2)CC1	-3%	-1	5	8	-20%	-6
CCOC(=O)c1sc(NC(=O)C2CC=CCC2C(=O)O)nc1C (stereo unspecified)	3%	0	-8	0	11%	11
CCOC(=O)c1c(C)oc2c1c(CN1CCN(C(=O)OCC)CC1)c(O)c1ccccc12	32µM*	0	-2	u	u	-9
